PubChem BioAssay (EPA / NIEHS)
Results filed as inconclusive are left out. The source made the active and inactive calls. The calls were made as follows: active = hit-call score of the fitted dose curve at least 0.9, where 1 is the maximum; inconclusive = response in the unintended direction; inactive = score below 0.9.

read-out: Cytochrome P450 2C19 (Homo sapiens) (UniProt P33261); test: CLD_CYP2C19_24hr: CellzDirect (CLD) Gene Expression Assay for xenobiotic metabolism (CYP2C19) at 24 hours (AID 2283687);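 also: activity means mRNA induction above DMSO vehicle baseline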
Experimental: CLD_24hr is a cell-based, multiplexed-readout assay that uses hepatocyte, a human liver primary cell, with measurements taken at 24 hours after chemical dosing in a 96-well plate.CLD_CYP2C19_24hr is one of 16 assay component(s) measured or calculated from the CLD_24hr assay. It is designed to make measurements of mRNA induction, a form of inducible reporter, as detected with chemiluminescence signals by Quantitative Nuclease Protection Assay (qNPA) technology.Data from the assay component CLD_CYP2C19_24hr was analyzed at the endpoint, CLD_CYP2C19_24hr, in the positive analysis fitting direction relative to DMSO as the negative control and baseline of activity. Using a type of inducible reporter, gain-of-signal activity can be used to understand changes in the reporter gene as they relate to the gene CYP2C19. Furthermore, this assay endpoint can be referred to as a primary readout. To generalize the intended target to other relatable targets, this assay endpoint is annotated to the cyp intended target family, where subfamily is xenobiotic metabolism.
Human hepatocyte cultures were treated daily for two consecutive days with fresh dosing solutions containing appropriate concentrations of the 320 ToxCast chemicals (chemical identities were blinded to CellzDirect and other ToxCast collaborators), vehicle control (0.2% DMSO), and positive control inducers as summarized in Table 1. Due to the large number of treatment groups and chemicals examined, the ToxCast chemicals were divided into two groups (spanning two independent cultures of hepatocytes from separate donor preparations (Hu778: ToxCast plates 1 and 2; Hu776: ToxCast plates 3 and 4). Each preparation of human hepatocyte cultures was treated with respective vehicle control, medium only control, set of six positive controls/reference chemicals for the five hepatic receptor pathways, and a subset of eight of the ToxCast chemicals (indoxacarb, pyrithiobac-sodium, norflurazon, cyhalofop-butyl, methomyl, thiram, acetochlor, and propiconazole). These replicate data, coupled with internal replicates designed within the blinded ToxCast chemical library, provided additional data to evaluate interindividual differences between hepatocyte preparations and their potential impact on chemical profiles.Cell morphology and integrity were evaluated using phase-contrast microscopy as an indicator of hepatocyte cell health (Tyson & Green, 1987). Cultures for each treatment group (i.e., media, vehicle [0.2% DMSO], positive control inducers [multiple concentrations], and the ToxCast chemicals [multiple concentrations]) were observed and cell morphology was assessed relative to vehicle control cultures at each harvest time point (0, 6, 24, or 48 h). […] Images were evaluated at the conclusion of the study to assess changes in cell integrity and account for the effects of chemical exposure on uncharacteristic changes in concentration-dependent gene expression profiles. The results from these determinations of apparent cytotoxicity were annotated (yes/no) alongside the corresponding qNPA data for reference.At the conclusion of each treatment period, hepatocyte cultures (96-well) were washed with 1 volume of HBSS, lysed by addition of 25 ul ArrayPlate lysis buffer (HTG, Tucson, AZ), and 70 ul/well of Denaturation Oil, denatured by incubation at 95C for 10 min, and frozen at approximately -70C until analysis by nuclease protection assay (qNPA) (Roberts et al., 2007). For qNPA analysis, cell lysates were thawed at 50C for approximately 30 min, qNPA probes were added, and samples were incubated at 95C for 10 min to begin the detection process by denaturing the target RNA, dissociating the duplexes and secondary structure hybridization. At the conclusion of the hybridization period, S1 nuclease reagent was added to each sample to digest all nonprotected nucleotides at 50C for 60-90 min. […]

Cytochrome P450 2C19 (Homo sapiens), sequence (P33261 whole entry, looked up): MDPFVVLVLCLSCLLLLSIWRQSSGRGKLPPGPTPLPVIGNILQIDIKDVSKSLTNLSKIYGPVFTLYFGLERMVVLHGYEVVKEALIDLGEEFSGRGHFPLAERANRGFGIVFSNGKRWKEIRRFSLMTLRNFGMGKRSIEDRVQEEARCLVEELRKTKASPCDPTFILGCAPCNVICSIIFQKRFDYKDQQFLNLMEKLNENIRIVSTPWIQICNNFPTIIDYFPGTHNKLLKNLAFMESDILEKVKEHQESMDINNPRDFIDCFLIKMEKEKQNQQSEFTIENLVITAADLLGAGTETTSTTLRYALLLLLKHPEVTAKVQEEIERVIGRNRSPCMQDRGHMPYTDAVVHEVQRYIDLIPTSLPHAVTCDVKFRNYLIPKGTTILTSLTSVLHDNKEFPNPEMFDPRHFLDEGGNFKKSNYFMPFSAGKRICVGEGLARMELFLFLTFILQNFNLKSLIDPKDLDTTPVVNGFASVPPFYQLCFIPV

Question: For `CCCCNC(=O)n1c(NC(=O)OC)nc2ccccc21`, which outcome is on record?
Answer: inactive

Question: Which outcome does the source give for `O=C(O)COc1nc(Cl)c(Cl)cc1Cl` here?
Answer: inactive

Question: For `COc1nc(C)nc(NC(=O)NS(=O)(=O)c2ccccc2CCC(F)(F)F)n1`, which outcome is on record?
Answer: inactive

Question: `CC(C)C1(C)N=C(c2nc3ccccc3cc2C(=O)O)NC1=O` (centres undefined) was tested. Which outcome did it give?
Answer: inactive

Question: For `O=C(O)c1nc(Cl)ccc1Cl`, which outcome is on record?
Answer: inactive

Question: With `CC1COC(Cn2cncn2)(c2ccc(Oc3ccc(Cl)cc3)cc2Cl)O1` (centres undefined) as the molecule, how does the outcome read?
Answer: inactive

Question: How did the outcome turn out when `CCON=C(CC)C1=C(O)CC(c2c(C)cc(C)cc2C)CC1=O` (centres undefined) was run?
Answer: inactive

Question: Which outcome does the source give for `CCOC(=O)CC(SP(=S)(OC)OC)C(=O)OCC` (centres undefined) here?
Answer: inactive

Question: `COP(=S)(OC)Oc1nc(Cl)c(Cl)cc1Cl` was tested. Which outcome did it give?
Answer: inactive

Question: For `COP(N)(=O)SC` (centres undefined), which outcome is on record?
Answer: inactive

Question: `COC(=O)C(C)Oc1ccc(Oc2ccc(Cl)cc2Cl)cc1` (centres undefined) was tested. Which outcome did it give?
Answer: inactive

Question: How did the outcome turn out when `CCNc1nc(Cl)nc(NC(C)C)n1` was run?
Answer: inactive

Question: `Oc1ccccc1-c1ccccc1` was tested. Which outcome did it give?
Answer: inactive

Question: For `CC(C)(C)c1ccc(CSc2cnn(C(C)(C)C)c(=O)c2Cl)cc1`, which outcome is on record?
Answer: inactive

Question: For `CCOC(=O)C(Cl)Cc1cc(-n2nc(C)n(C(F)F)c2=O)c(F)cc1Cl` (centres undefined), which outcome is on record?
Answer: inactive

Question: How did the outcome turn out when `CO/C=C(/C(=O)OC)c1ccccc1Oc1cc(Oc2ccccc2C#N)ncn1` was run?
Answer: inactive

Question: Which outcome does the source give for `COC(=O)N(OC)c1ccccc1COc1ccn(-c2ccc(Cl)cc2)n1` here?
Answer: inactive

Question: `COc1nc(NC(C)C)nc(NC(C)C)n1` was tested. Which outcome did it give?
Answer: inactive

Question: For `COC(=O)c1ccccc1C(=O)OC`, which outcome is on record?
Answer: inactive

Question: With `COc1cnc(OC)n2nc(NS(=O)(=O)c3c(OCC(F)F)cccc3C(F)(F)F)nc12` as the molecule, how does the outcome read?
Answer: inactive

Question: How did the outcome turn out when `Cc1cc(Cl)ccc1OCC(=O)O` was run?
Answer: inactive

Question: How did the outcome turn out when `CNC(=O)ON=CC(C)(C)SC` was run?
Answer: inactive

Question: `C=CC1(C)OC(=O)N(c2cc(Cl)cc(Cl)c2)C1=O` (centres undefined) was tested. Which outcome did it give?
Answer: inactive

Question: `CC(Oc1ccc(Cl)cc1Cl)C(=O)O` (centres undefined) was tested. Which outcome did it give?
Answer: inactive

Question: `CCCCNC(=O)OCC#CI` was tested. Which outcome did it give?
Answer: inactive

Question: How did the outcome turn out when `CCCCC(CC)COC(=O)c1ccccc1C(=O)OCC(CC)CCCC` (centres undefined) was run?
Answer: inactive

Question: How did the outcome turn out when `CS/C(C)=N/OC(=O)N(C)SN(C)C(=O)O/N=C(\C)SC` was run?
Answer: inactive

Question: For `N#CC(CCc1ccc(Cl)cc1)(Cn1cncn1)c1ccccc1` (centres undefined), which outcome is on record?
Answer: inactive

Question: For `COc1nc(C)nc(NC(=O)NS(=O)(=O)c2ccccc2Cl)n1`, which outcome is on record?
Answer: inactive
